This is an account of results in PubChem BioAssay.

Unmarked numbers belong to inactive results. Activity calls are given as the source filed them.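 How the source made its calls, unless noted: active means at least 20% inhibition of 6-phosphogluconate dehydrogenase activity; inactive means the rest.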

For assay [1], the target named is 6-phosphogluconate dehydrogenase, decarboxylating (Homo sapiens) (UniProt P52209). Put plainly: inhibition of human phosphogluconate dehydrogenase – biochemical, recombinant enzyme, NADPH absorbance, primary screen (AID 1159550). The settings on record: recombinant 6PGD, NADPH absorbance 341 nm; at 10 µM; hits give high values.
Assay [2] concerns the target Mitogen-activated protein kinase 7 (Homo sapiens) (UniProt Q13164). Put plainly: Gal4-ERK5 driven luciferase induction – cell-based, HTS, primary screen (AID 1508626;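 active means luciferase signal above three times the same-plate solvent-only control wells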;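 further: luciferase driven by Gal4-ERK5 fusion binding five Gal4 sites before minimal TATA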). The settings on record: HeLa Gal4-ERK5 transactivation, 18 h, at 5 µM, hits give high values.

6-phosphogluconate dehydrogenase, decarboxylating (Homo sapiens), sequence (P52209 whole entry, looked up, the tested form may be a part): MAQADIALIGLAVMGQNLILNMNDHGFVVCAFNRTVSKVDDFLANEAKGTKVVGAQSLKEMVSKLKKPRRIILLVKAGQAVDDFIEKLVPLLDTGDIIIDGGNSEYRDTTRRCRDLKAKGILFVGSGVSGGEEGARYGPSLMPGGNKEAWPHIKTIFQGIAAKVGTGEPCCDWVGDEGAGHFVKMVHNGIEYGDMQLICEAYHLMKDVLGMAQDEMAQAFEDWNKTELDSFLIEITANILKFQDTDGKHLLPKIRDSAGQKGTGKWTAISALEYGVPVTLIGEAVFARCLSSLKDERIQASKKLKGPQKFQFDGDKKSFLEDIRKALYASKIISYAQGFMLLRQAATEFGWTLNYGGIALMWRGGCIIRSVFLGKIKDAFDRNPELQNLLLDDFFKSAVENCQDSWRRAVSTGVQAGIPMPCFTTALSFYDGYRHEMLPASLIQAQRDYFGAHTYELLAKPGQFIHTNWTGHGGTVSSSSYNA
Mitogen-activated protein kinase 7 (Homo sapiens), sequence (Q13164 whole entry, looked up, the tested form may be a part): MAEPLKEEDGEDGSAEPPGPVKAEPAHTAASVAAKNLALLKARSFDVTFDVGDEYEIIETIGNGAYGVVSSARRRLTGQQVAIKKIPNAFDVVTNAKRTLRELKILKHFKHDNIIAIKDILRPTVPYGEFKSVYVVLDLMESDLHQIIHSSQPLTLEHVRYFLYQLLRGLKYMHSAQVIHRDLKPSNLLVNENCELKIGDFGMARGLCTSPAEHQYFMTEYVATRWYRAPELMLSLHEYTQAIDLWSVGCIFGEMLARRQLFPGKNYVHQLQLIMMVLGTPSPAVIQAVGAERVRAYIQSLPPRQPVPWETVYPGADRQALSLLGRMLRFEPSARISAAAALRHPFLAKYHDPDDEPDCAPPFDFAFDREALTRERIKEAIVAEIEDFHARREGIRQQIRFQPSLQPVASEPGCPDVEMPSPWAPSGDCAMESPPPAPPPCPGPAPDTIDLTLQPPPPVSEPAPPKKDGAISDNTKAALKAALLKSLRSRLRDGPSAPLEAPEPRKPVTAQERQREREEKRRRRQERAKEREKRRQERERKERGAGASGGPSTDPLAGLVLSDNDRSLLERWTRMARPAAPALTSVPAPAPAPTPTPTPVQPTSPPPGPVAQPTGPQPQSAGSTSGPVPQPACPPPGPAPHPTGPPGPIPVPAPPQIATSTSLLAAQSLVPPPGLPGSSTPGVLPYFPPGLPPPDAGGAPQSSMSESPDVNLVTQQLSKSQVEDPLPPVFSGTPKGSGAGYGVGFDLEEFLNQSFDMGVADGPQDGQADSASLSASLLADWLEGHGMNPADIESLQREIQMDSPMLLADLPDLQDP

In general, inhibition refers to the change of the read-out against control, counted positive when it falls. Regarding `CC(=O)O[C@H]1CC[C@@]2(C)C(=CC(=O)[C@H]3[C@@H]4CC[C@H]([C@H](C)CCCC(C)C)[C@@]4(C)CC[C@@H]32)C1`, the inhibition in assay [1] is -8.76%. The luciferase signal in assay [2] is 76 AU.

In the case of `O=C(O)CN(CC(=O)O)Cc1cc2c(cc1O)Oc1cc(O)c(CN(CC(=O)O)CC(=O)O)cc1C21OC(=O)c2ccccc21`, the inhibition in assay [1] was -1.59%. Further, the luciferase signal in assay [2] was 140 AU.

In the case of `CC(=O)O[C@@H]1CC(=O)[C@@]2(C)C(CC(=O)[C@]3(C)C2CC[C@@]2(C)[C@H](c4ccoc4)OC(=O)C4OC423)C1(C)C` (stereo not given in full), the inhibition in assay [1] was 9.95%. The luciferase signal in assay [2] is 24 AU.

Turning to `C[C@@H]1CC[C@H]2[C@](C)(CO)[C@@H](O)CC[C@]2(C)[C@@]12CC[C@@](CO)(CCO)O2`, in assay [1], the inhibition was -5.82%. Further, in assay [2], the luciferase signal is 48 AU.

As for `C=C1CCC2C(CC2(C)C)C(=C)CC/C1=N/O` (stereo not given), in assay [1], the inhibition is 16.7%. Moreover, in assay [2], the luciferase signal was 88 AU.

As for `COS(C)(=O)=O`, the inhibition in assay [1] was 6.76%. Further, the luciferase signal in assay [2] is 124 AU.

As to `CC(C)c1c(O)ccc2c1CCC1[C@@](C)(C=O)CCC[C@]21C` (stereo not given in full), the inhibition in assay [1] was -10.2%. Besides, in assay [2], the luciferase signal is 16 AU.

`COc1cc2c3cc1Oc1c(OC)c(OC)cc4c1[C@@H](Cc1ccc(O)c(c1)Oc1ccc(cc1)C[C@@H]3N(C)CC2)N(C)CC4`: the inhibition in assay [1] was 14.7%. Moreover, the luciferase signal in assay [2] is 64 AU.

As to `CC1C2[C@]3(CC[C@H]1C)CCC1(C)[C@@]2(C=CC2[C@@]4(C)CC[C@H](O)C(C)(C)C4CC[C@]21C)OC3=O` (stereo not given in full), the inhibition in assay [1] is 5.53%. For the same molecule, the luciferase signal in assay [2] was 56 AU.

As for `COC(=O)C[C@H]1C(C)(C)[C@H](OC(C)=O)[C@@H]2CC3=C4CC(=O)O[C@@H](c5ccoc5)[C@]4(C)CC[C@@H]3C1(C)C2=O`, the inhibition in assay [1] was 7.02%. Further, the luciferase signal in assay [2] is 24 AU.

Take `C[C@@H]1O[C@@H](O[C@H]2[C@H](O[C@H]3CC[C@@]4(C)[C@@H](CC[C@]5(C)[C@@H]4CC=C4[C@@H]6CC(C)(C)CC[C@]6(C(=O)O)CC[C@]45C)[C@]3(C)CO)OC[C@H](O)[C@@H]2O)[C@H](O)[C@H](O)[C@H]1O`: the inhibition in assay [1] is 10.9%. Besides, in assay [2], the luciferase signal is 40 AU.

In the case of `CC(=O)O[C@]1(C)CC[C@@]23C[C@@H]1C(C)(C)[C@@H]2CC[C@H]3C`, in assay [1], the inhibition is 13.3%. Further, the luciferase signal in assay [2] was 56 AU.

In the case of `CC(=O)OC1CC2C(C)(C)C(=O)CCC2(C)C2CCC3(C)C(c4ccoc4)OC(=O)C4OC43C12C` (stereo not given), in assay [1], the inhibition is 11.7%. In assay [2], the luciferase signal was 20 AU.

Turning to `CCC(=O)O[C@H]1CC[C@H]2[C@@H]3CCc4cc(O)ccc4[C@H]3CC[C@]12C`, the inhibition in assay [1] was -10.1%. Also, in assay [2], the luciferase signal is 24 AU.

For `CC(=O)O[C@@H]1c2c(ccc3ccc(=O)oc23)OC(C)(C)[C@@H]1OC(=O)CC(C)C`, the inhibition in assay [1] is -10.5%. Moreover, in assay [2], the luciferase signal was 188 AU.

On to `O=C(Cc1ccccc1)NO`, for which the inhibition in assay [1] is -18.4%. Further, the luciferase signal in assay [2] was 68 AU.

As for `COC(=O)C(O)c1ccccc1` (stereo not given), the inhibition in assay [1] was 1.31%. For the same molecule, the luciferase signal in assay [2] is 28 AU.

Regarding `C[C@H](CCC(=O)O)[C@H]1CC[C@H]2[C@@H]3CC[C@@H]4C[C@H](O)CC[C@]4(C)[C@H]3C[C@H](O)[C@]12C`, the inhibition in assay [1] is -3.07%. For the same molecule, the luciferase signal in assay [2] was 28 AU.

As to `COc1c(O)cc2c(-c3ccccc3)cc(=O)oc2c1OC`, in assay [1], the inhibition was -3.61%. Besides, the luciferase signal in assay [2] was 48 AU.

In the case of `COC(=O)C[C@H]1C(C)(C)[C@@H](O)[C@@H]2CC3=C4CC(O)O[C@@H](c5ccoc5)[C@]4(C)CCC3[C@@]1(C)C2=O` (stereo not given in full), the inhibition in assay [1] was -13.5%. In addition, in assay [2], the luciferase signal was 36 AU.

Regarding `COc1ccc2c(c1)OC/C(=C/c1ccc(OC)c(OC)c1)C2=O`, in assay [1], the inhibition was -0.769%. Also, in assay [2], the luciferase signal was 36 AU.

Turning to `CC(C)CCC[C@@H](C)[C@H]1CC[C@H]2[C@@H]3C[C@@H](O)[C@@]4(O)C[C@@H](O)CC[C@]4(C)[C@H]3CC[C@]12C`, the inhibition in assay [1] is -2.71%. Moreover, the luciferase signal in assay [2] was 88 AU.

On to `CC1=C(/C=C/C(C)=C/C=C/C(C)=C/C=C/C=C(C)/C=C/C=C(C)/C=C/C2=C(C)C(=O)[C@@H](O)CC2(C)C)C(C)(C)C[C@H](O)C1=O`, for which, in assay [1], the inhibition was -11.7%. In addition, the luciferase signal in assay [2] was 48 AU.

For the molecule `COc1ccc2ccc(=O)oc2c1`, the inhibition in assay [1] is 6.96%. Further, the luciferase signal in assay [2] was 44 AU.

As to `COC(=O)C[C@H]1C(C)(C)[C@@H](OC(C)=O)[C@@H]2CC3C4CC(=O)O[C@@H](c5ccoc5)[C@]4(C)CCC3[C@@]1(C)C2=O` (stereo not given in full), the inhibition in assay [1] is 7.27%. For the same molecule, the luciferase signal in assay [2] was 28 AU.

For the molecule `CC(C)[C@@H](C)/C=C/[C@@H](C)[C@H]1CC[C@H]2C3=CC=C4C[C@@H](O)CC[C@]4(C)[C@H]3CC[C@]12C`, the inhibition in assay [1] was -7.51%. Besides, in assay [2], the luciferase signal was 96 AU.

Consider `CC(=O)Oc1c(-c2ccccc2)oc2c(CC=C(C)C)c3c(c(OC(C)=O)c2c1=O)C=CC(C)(C)O3`, for which the inhibition in assay [1] was 7.48%. In addition, the luciferase signal in assay [2] is 40 AU.

For the molecule `COc1ccc2c(c1)CC[C@@H]1[C@@H]2CC[C@]2(C)[C@@H](O)CC[C@@H]12`, the inhibition in assay [1] is -8.02%. Also, in assay [2], the luciferase signal is 36 AU.

For `C=C1C2CCC3(C)C(c4ccoc4)OC(=O)CC13OC1CC(=O)C(C)(C)C(CC(=O)OC)C12C` (stereo not given), the inhibition in assay [1] is -8.25%. Besides, the luciferase signal in assay [2] was 16 AU.

On to `COc1cccc(/C=C/C(=O)O)c1C(C)C`, for which the inhibition in assay [1] was 0.939%. Also, the luciferase signal in assay [2] is 24 AU.

Consider `O=C(O)c1cc(O)c2c(c1)C(=O)c1cc(O)cc(O)c1C2=O`, for which the inhibition in assay [1] is 6.18%. For the same molecule, the luciferase signal in assay [2] is 76 AU.

With `COc1cc(O)c2c(=O)cc(-c3ccc(OC)c(-c4c(O)cc(O)c5c(=O)cc(-c6ccc(O)cc6)oc45)c3)oc2c1`, the inhibition in assay [1] was -1.48%. Further, the luciferase signal in assay [2] was 24 AU.

As for `O=C(O)C1CC([C@@H]2CCCCN2)CN2CCCCC12` (stereo not given in full), the inhibition in assay [1] was 18.1%. In assay [2], the luciferase signal is 220 AU (active).

With `C=C1C(=O)OC2CC1C(OC(C)=O)C/C(C)=C/CC/C(C)=C\CCC2(C)O` (stereo not given), the inhibition in assay [1] was 10.9%. Besides, the luciferase signal in assay [2] is 16 AU.

As for `COc1cc(C/C=C/c2ccccc2)c(OC)cc1O`, in assay [1], the inhibition is 9.29%. Moreover, the luciferase signal in assay [2] was 56 AU.

As to `C=C1[C@@H]([C@@]2(C)C=CC(=O)C(C)(C)[C@@H]2CC(=O)OC)CC[C@@]2(C)C(c3ccoc3)OC(=O)[C@H]3O[C@]132` (stereo not given in full), in assay [1], the inhibition was 0.696%. Besides, in assay [2], the luciferase signal is 20 AU.

For `COc1cc2ccc(=O)oc2c(O)c1O`, in assay [1], the inhibition was 13.8%. In assay [2], the luciferase signal is 76 AU.

Turning to `O=C1C=C(O)c2ccccc2C1=O`, in assay [1], the inhibition was 5.16%. Also, in assay [2], the luciferase signal was 44 AU.

For `CC(=O)N1CCC[C@H]1C(=O)O`, the inhibition in assay [1] was 11.4%. Further, the luciferase signal in assay [2] is 52 AU.

`C[C@@H]([C@H]1OC(C)(C)[C@@H](O)[C@H]1O)[C@@H]1CC[C@]2(C)C3=CC[C@H]4C(C)(C)C(=O)CC[C@]4(C)[C@H]3CC[C@@]12C`: the inhibition in assay [1] was 4.2%. In addition, the luciferase signal in assay [2] was 44 AU.
